Growth data for 8 molecules are collected here from PubChem BioAssay (NCI).

Compounds without any hit were thinned out: in the full panel of roughly 83,000, 20% have a hit.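 Cell lines were cultured in 96-well plates, exposed to a single compound concentration, and assessed for percent growth 48 hours later.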 Unmarked numbers belong to inactive results. The source made the active and inactive calls. Rule for the calls: active = growth percent below 10; inactive = the rest.

Test systems include NCI-H23 lung; NCI-H226 lung; NCI-H322M lung; HOP-62 NSCLC; NCI-H460 lung; HOP-92 NSCLC; NCI-H522 lung; A549/ATCC NSCLC; 786-0 renal; DU-145 prostate; K-562 leukemia; MALME-3M melanoma; MDA-MB-231 breast; RXF 393 renal; SF-268 CNS; SF-295 CNS; SF-539 CNS; UACC-257 melanoma; M14 melanoma; COLO 205 colon.
What all share (assay): NCI-60 one-dose screen, 48 h (100 = growth as untreated, 0 = no growth, -100 = all killed)
What all share (settings): 10 µM unless noted

Turning to `O=C(N/N=C/c1ccc(Cl)cc1)c1ccc(C(F)(F)F)nc1Nc1cccc(C(F)(F)F)c1`, the growth in the experiment with NCI-H23 lung is -36.7% (active); in the experiment with NCI-H226 lung, 21.2%; with NCI-H322M lung, 8.21% (active); in the experiment on HOP-62 NSCLC, 43.5%; in the experiment on NCI-H460 lung, 6.99% (active); in the experiment with HOP-92 NSCLC, -0.43% (active). Also, the growth in the experiment on NCI-H522 lung was 8.57% (active); with A549/ATCC NSCLC, 19.5%; with 786-0 renal it was 23.1%; in the experiment with DU-145 prostate, 13.2%; in the experiment with K-562 leukemia it was 1.81% (active); with MALME-3M melanoma, 50.4%. Besides, the growth with MDA-MB-231 breast was 16%; in the experiment with RXF 393 renal, 42.6%; in the experiment on SF-268 CNS it was 2.52% (active); with SF-295 CNS it was -22.9% (active); in the experiment with SF-539 CNS, 3.47% (active); in the experiment on UACC-257 melanoma, 20%.

With `CN(C)c1ccc(/C=N\Nc2cc(=O)[nH]c3ccc(Cl)cc23)cc1`, the growth in the experiment with NCI-H23 lung was 82.8%; in the experiment with NCI-H226 lung, 75%; in the experiment with NCI-H322M lung, 99.2%; with HOP-62 NSCLC, 91.8%; in the experiment with NCI-H460 lung it was 102%; with HOP-92 NSCLC, 82.2%. For the same molecule, the growth in the experiment on NCI-H522 lung was 86.1%; in the experiment on A549/ATCC NSCLC, 96.6%; in the experiment with 786-0 renal it was 102%; with DU-145 prostate it was 123%; with K-562 leukemia, 91.8%; in the experiment with MALME-3M melanoma, 122%. The growth is 91.5% in the experiment with MDA-MB-231 breast; 105% in the experiment on RXF 393 renal; 99.5% in the experiment on SF-268 CNS; 98% in the experiment with SF-295 CNS; 101% in the experiment with SF-539 CNS; 98.1% in the experiment with UACC-257 melanoma. The growth in the experiment with M14 melanoma was 94.5%.

On to `CCOC(=O)c1cnn2c3ccccc3n(S(=O)(=O)c3ccc(OC)cc3)c12`, for which the growth is 28.2% in the experiment on NCI-H23 lung; 19.9% in the experiment with NCI-H226 lung; 53.7% in the experiment on NCI-H322M lung; 35% with HOP-62 NSCLC; 18.4% with NCI-H460 lung; 59.9% in the experiment on HOP-92 NSCLC. The growth with NCI-H522 lung is 20.6%; in the experiment with A549/ATCC NSCLC, 28.5%; in the experiment with 786-0 renal, 40.5%; with DU-145 prostate it was 14.8%; in the experiment with K-562 leukemia it was 11.2%; in the experiment with MALME-3M melanoma, 60.7%. Also, the growth in the experiment on MDA-MB-231 breast is 10.2%; with RXF 393 renal, -6.6% (active); with SF-268 CNS, 44.7%; in the experiment on SF-295 CNS, 14.1%; in the experiment with SF-539 CNS, -3.57% (active); in the experiment on UACC-257 melanoma, 80.1%. Besides, the growth in the experiment with M14 melanoma is 25.3%.

Take `C=CCc1cc(C)ccc1NC(C(=O)NCC(=O)OC)c1ccccc1` (stereo not given): the growth was 93.7% with NCI-H23 lung; 95.1% in the experiment on NCI-H226 lung; 95.3% with NCI-H322M lung; 85.5% with HOP-62 NSCLC; 116% in the experiment with NCI-H460 lung; 103% in the experiment with HOP-92 NSCLC. In addition, the growth in the experiment on NCI-H522 lung is 96.4%; in the experiment with A549/ATCC NSCLC, 93%; in the experiment on 786-0 renal, 94.1%; in the experiment on COLO 205 colon it was 100%; in the experiment with DU-145 prostate, 112%; with K-562 leukemia, 106%. Moreover, the growth in the experiment on MALME-3M melanoma was 105%; in the experiment on RXF 393 renal, 109%; in the experiment on SF-268 CNS it was 95%; in the experiment on SF-295 CNS, 92.9%; with SF-539 CNS it was 94.5%; in the experiment with UACC-257 melanoma, 104%. Further, the growth with M14 melanoma was 96.6%.

Turning to `Cc1nc(/N=C(\N)NC(=O)Nc2ccccc2Cl)sc1C`, the growth in the experiment on NCI-H23 lung is 42.6%; in the experiment with NCI-H226 lung it was 68%; in the experiment with NCI-H322M lung, 51%; in the experiment with HOP-62 NSCLC it was 45%; in the experiment on NCI-H460 lung, 12.1%; in the experiment with HOP-92 NSCLC, 64.6%. For the same molecule, the growth with NCI-H522 lung is 18.6%; in the experiment on A549/ATCC NSCLC, 47.8%; in the experiment with 786-0 renal, 57.1%; in the experiment on DU-145 prostate, 13.2%; in the experiment with K-562 leukemia, 13.1%; in the experiment on MALME-3M melanoma, 53.1%. The growth in the experiment with MDA-MB-231 breast is 50.5%; with RXF 393 renal, 4.01% (active); in the experiment with SF-268 CNS, 60.6%; in the experiment with SF-295 CNS, 12.6%; in the experiment with SF-539 CNS, 0.177% (active); with UACC-257 melanoma, 69.5%. Besides, in the experiment with M14 melanoma, the growth was 24%.

Turning to `O=c1ccc(N=Nc2ccc([N+](=O)[O-])cc2)ccc1O`, the growth with NCI-H23 lung is 2.17% (active); in the experiment with NCI-H226 lung, 16.6%; in the experiment on NCI-H322M lung it was 17.6%; with HOP-62 NSCLC, 33%; with NCI-H460 lung, 17.8%; in the experiment on HOP-92 NSCLC, 47.5%. Also, the growth with NCI-H522 lung is 14%; with A549/ATCC NSCLC, 31.5%; in the experiment on 786-0 renal, 42.3%; with DU-145 prostate it was 38.4%; in the experiment with K-562 leukemia, 13.7%; in the experiment on MALME-3M melanoma it was 22.9%. Further, the growth with MDA-MB-231 breast is 13.9%; in the experiment on RXF 393 renal, 46%; in the experiment with SF-268 CNS it was 23.2%; with SF-295 CNS, 12.6%; in the experiment with SF-539 CNS it was 16.7%; with UACC-257 melanoma it was 21.9%. Further, the growth in the experiment on M14 melanoma is 44.6%.

On to `COc1cc(/C=N/NC(=O)c2ccc(C)nc2)cc(OC)c1OC`, for which the growth in the experiment on NCI-H23 lung is 102%; in the experiment with NCI-H226 lung, 85.1%; with NCI-H322M lung it was 90.5%; in the experiment on HOP-62 NSCLC it was 105%; with NCI-H460 lung, 103%; with HOP-92 NSCLC, 90.5%. In addition, the growth in the experiment with NCI-H522 lung is 91.7%; with A549/ATCC NSCLC, 90.9%; in the experiment on 786-0 renal it was 34%; in the experiment with DU-145 prostate it was 114%; in the experiment with K-562 leukemia it was 52.2%; in the experiment on MALME-3M melanoma it was 97.3%. Besides, the growth in the experiment on MDA-MB-231 breast was 107%; with RXF 393 renal, 90%; in the experiment with SF-268 CNS, 104%; in the experiment with SF-295 CNS, 97.4%; in the experiment with SF-539 CNS, 97.6%; in the experiment with UACC-257 melanoma, 74.3%.

Regarding `Cc1nc2ccccc2c(/C=C/c2ccc(Cl)cc2)c1C(=O)/C=C/c1cccs1`, the growth with NCI-H23 lung was 67.8%; in the experiment with NCI-H226 lung it was 81.2%; in the experiment on NCI-H322M lung, 87.4%; in the experiment on HOP-62 NSCLC it was 94.9%; in the experiment on NCI-H460 lung, 66.7%; in the experiment with HOP-92 NSCLC, 64.1%. The growth in the experiment with NCI-H522 lung is 57.4%; in the experiment on A549/ATCC NSCLC it was 88.1%; in the experiment with 786-0 renal it was 87.4%; in the experiment with DU-145 prostate, 79%; in the experiment with K-562 leukemia, 44.7%; with MALME-3M melanoma, 107%. Moreover, the growth in the experiment with MDA-MB-231 breast was 75.8%; in the experiment with RXF 393 renal it was 83.7%; in the experiment on SF-268 CNS, 78.8%; with SF-295 CNS, 82%; in the experiment on SF-539 CNS, 99.5%; in the experiment on UACC-257 melanoma, 79.9%. Further, the growth in the experiment on M14 melanoma was 82%.
